From PubChem BioAssay
Abeta rescue = restores growth of yeast expressing A-beta42 peptide; AID 1347071; Potency, µM (highest dose often 46.1 µM), usual class: activators; 410,000 tested, 0.063% active; yeast expressing A-beta42, growth rescue, OD600, 48 h; response scale: 0% DMSO, 100% iron-clioquinol control; also: nearly all actives have a fitted effect of over 55% in size
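Yeast growth medium received pinned compounds, then yeast cells expressing toxic A-beta were added; plates incubated at 30 C for 48 hr. Growth read as absorbance at 600 nm, normalized to DMSO and equimolar FeCl3 plus clioquinol controls.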
aSyn rescue = inhibitors of alpha-synuclein toxicity in yeast | AID 652106 | Potency, µM (doses to about 46.1 µM), without a hit: at the top dose growth rescue (activation), hits mostly activators | 370,000 tested, 0.14% active | Yeast expressing alpha-synuclein, growth rescue, BacTiter-Glo, 24 h; also: % of control where 0% means no effect; nearly all actives have a fitted effect of over 65% in size
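Readout is rescue of growth in alpha-synuclein-expressing yeast, so inhibitors of toxicity appear as activators. Growth after 24 hr at 30 deg C in galactose medium is quantified by luminescence.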
FUS suppressor = FUS proteinopathy suppression in yeast; 390,000 tested, 0.24% active; S. cerevisiae FUS-expressing, growth rescue, OD600, 24 h; Potency, µM (titrated, usually from 76.6 µM), hits mostly activators;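 also: plate controls were DMSO vehicle for no effect and reference control for full effect; nearly all actives have a fitted effect of over 55% in size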
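FUS-expressing yeast, raffinose-pregrown, induced in 2% galactose minimal medium at OD 0.005; compounds in a dilution series, 24hr at 30C. Growth restoration read as absorbance at 600 nm. CP55940 positive control, DMSO negative.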
Mito fusion act = blocks mitochondrial division or promotes mitochondrial fusion; S. cerevisiae fusion-defective mutant growth rescue, CellTiterGlo 48 h; Potency, µM (doses to about 46.1 µM), without a hit: at the highest dose growth rescue (activation), hits mostly activators; 320,000 tested, 0.23% active; also: % of control where 0% means no effect; nearly all actives have a fitted effect of over 45% in size
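Growth-rescue viability read-out: after 48 h at the non-permissive 37C in glycerol/ethanol YPEG, yeast mitochondrial fusion mutants are measured by CellTiterGlo luminescence; compounds (23 nl pinned per well) restoring growth score as division inhibitors or fusion activators.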
TDP-43 yeast inh = rescues yeast growth from TDP-43 toxicity. TDP-43 expressing yeast growth rescue, BacTiter-Glo, 24 h. Potency, µM (series often up to 46.1 µM), for inactives: at the top dose growth rescue (activation), actives largely listed as activators. 410,000 tested, 1.8% active; also: % of control where 0% means no effect; nearly all actives have a fitted effect of over 50% in size
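In this qHTS, compounds that restore growth of yeast expressing TDP-43 appear as activators. Cells (OD600=0.02, galactose medium, raffinose-pregrown) are incubated with compound 24 hr at 30 deg C and growth is quantified by BacTiter-Glo.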
* marks the source's active call; other numbers are inactive results; i = inactive; ? = inconclusive; nt = not tested or not shown; [ ] = remark or other dose. Shown are actives, neighbours in structure and some others; about 2.2% of the full set was active somewhere. Calls follow the shape of the dose curve; as a rule, active = well fitted curve in the direction sought with a large enough effect; inconclusive = small, poorly fitted or top-dose-only effect, or another doubt; inactive = no such curve, though single readings can be large; an effect the other way counts as inactive or inconclusive. Potency is read from the fitted curve at half-maximal effect.

SMILES	Abeta rescue	aSyn rescue	FUS suppressor	Mito fusion act	TDP-43 yeast inh
CCC(=O)N1N=C(c2cccs2)CC1c1ccc(OC)cc1 (stereo not drawn)	i	2.4%	i	2.9%	?
O=C(Nc1cccc(OC(F)(F)F)c1)C1Cc2c(-c3ccc(Cl)cc3)ccnc2O1 (stereo not drawn)	i	?	i	nt	20.7%
Cc1noc(/C=C/c2nn(C)cc2Cl)c1[N+](=O)[O-]	i	7.4%	i	-23.4%	12.6µM*
Cc1noc(C)c1-c1ccc(C(=O)NCCN2CCOCC2)c2occc12	i	-3.4%	i	nt	17.3%
Cc1ccc(S(=O)(=O)/N=C2\SC(CC(=O)Nc3ccc(F)cc3)C(=O)N2c2ccccc2)cc1 (stereo not drawn)	i	-8.0%	nt	-3.8%	1.0%
O=C(c1cccc(S(=O)(=O)N2CCCCC2)c1)N1CCc2ccccc21	i	4.2%	2.82µM*	5.3%	-6.6%
C1=Cc2ccccc2/C1=C\c1cc[cH-]c1.[Fe+2].c1cc[cH-]c1	nt	-9.6%	nt	nt	nt
CCC(C(=O)Nc1ccc(C)c(Cl)c1)n1c(=O)c(-c2ccccc2NC(C)=O)nc2ccccc21 (stereo not drawn)	i	nt	?	nt	11.5%
O=C(COc1ccccc1)Nc1sc2c(c1C(=O)Nc1ccccc1)CCCCC2	i	nt	i	nt	7.1%
COc1ccc(C(=O)Nc2ccc(Nc3ccccc3)cc2)cc1[N+](=O)[O-]	i	?	i	-4.3%	?
C=C1C(=O)[C@]23C[C@H]1CCC2[C@]1(C)C(=O)CC[C@@](C)(C(=O)O)C1C[C@@H]3O (stereo partly drawn)	i	15.8µM*	i	nt	12.6µM*
CCSc1nnc(-c2ccc(OC)cc2)o1	i	2.3%	i	-0.7%	?
O=C(C1CCN(c2ncnc3c2sc2cccc(F)c23)CC1)N1CCN(Cc2ccc(F)cc2)CC1	nt	nt	i	nt	nt
O=C(/C=C/c1ccc(O)c(O)c1)OCCc1ccccc1	i	5.17µM*	i	2.59µM*	15.8µM*
Cc1c(O)c2c(=O)n(-c3ccccc3)c(-c3ccccc3)cc2oc1=O	i	2.0%	i	10µM*	5.6%
COc1ccc(C2SCCN2C(=S)Nc2ccc(Cl)cc2)cc1 (stereo not drawn)	i	-13.1%	nt	20.2%	0.9%
Cc1cccc(NC(=O)COc2ccc(-c3nn(C)c(=O)c4ccccc34)cc2)c1	i	4.5%	?	6.9%	35.5µM*
CC1(C(=O)Nc2ccc3c(c2)OCCO3)CN(S(C)(=O)=O)CC(=O)N1Cc1cccc(C(F)(F)F)c1 (stereo not drawn)	i	13.1%	i	nt	22.4µM*
COc1ccc(-c2nc(Cn3c(SCc4ccccc4F)nc4ccncc43)c(C)o2)cc1	i	1.6%	i	0.2%	12.6%
CC1(C(=O)NCCCNc2ncc(C(F)(F)F)cc2Cl)C=CCN1C(=O)c1ccccc1 (stereo not drawn)	i	0.5%	i	-2.9%	19.4%
CS(=O)(=O)c1ccc(C2=C(c3ccccc3)C(=O)OC2)cc1	i	-6.5%	i	nt	23.1%
COC(=O)c1cc(OC)c(OC)cc1NC(=S)Nc1cccc(C(C)=O)c1	i	-6.7%	i	0.0%	-5.6%
COc1ccc(/C=C\c2onc(C)c2S(=O)(=O)N2CCC(C(=O)Nc3ccccc3OC)CC2)cc1	i	nt	12.6µM*	nt	-11.6%
CN(C)S(=O)(=O)Oc1ccsc1C(=O)Nc1cccc(Cl)c1	i	-8.6%	i	2.9%	12.6µM*
COc1cc(C(=O)NNC(=O)c2nn(C)c(=O)c3ccccc23)cc(OC)c1OC	i	-5.6%	i	nt	3.16µM*
SMILES	Abeta rescue	aSyn rescue	FUS suppressor	Mito fusion act	TDP-43 yeast inh
CCCCC(CC)CNC(=O)c1[nH]c(C)c(C(C)=O)c1C (stereo not drawn)	i	-1.2%	i	24.3%	12.6µM*
CCOc1ccc(/C=C/C2=Cc3c(sc(NC(=O)CSc4n[nH]c(N)n4)c3C#N)C(C)(C)C2)cc1	i	0.1%	8.91µM*	-4.8%	-10.9%
CCNC(=S)Nc1ccc2c(c1)oc1ccccc12	10µM*	-14.4%	i	nt	?
CCCCSCCCNC(=O)c1cn(CC)c2ccc(S(=O)(=O)N3CCCCCC3)cc2c1=O	i	nt	i	nt	?
Clc1cccc(Nc2nc(-c3cccnc3)cs2)c1	i	-0.4%	i	8.5%	?
COc1ccc(-c2ccc(NS(=O)(=O)c3ccccc3Cl)cc2)nn1	i	nt	i	nt	18.3%
CC(C)Cn1c(-c2ccc(Br)cc2)c[nH]c1=S	3.16µM*	10.5%	i	22.8%	-15.4%[0.397 µM]
COc1cccc(NC(=O)c2ccccc2Oc2ccccc2)c1	i	0.7%	?	6.1%	19.1%
CCC(NC(=O)CCCN1C(=O)COc2ccc(C)cc21)c1ccccc1 (stereo not drawn)	nt	nt	i	nt	nt
OC(c1ccc(F)cc1)c1nc(/C=C/c2ccccc2)cs1 (stereo not drawn)	i	17.6%	i	nt	?
COc1ccc(OCCn2c(C(C)Oc3ccccc3)nc3ccccc32)cc1 (stereo not drawn)	?	nt	i	nt	20µM*
CC(=O)c1cccc(NC(=O)c2ccc3c(c2)OCO3)c1	i	2.6%	i	-2.9%	12.6µM*
O=C(NCc1ccc(F)c(F)c1)c1cccc2c(-c3cccnc3)coc12	i	5.0%	i	nt	12.6µM*
COC(=O)[C@@]12CCCCN1[C@H](c1ccc(-c3ccc(F)cc3)c(OC)c1)[C@@H]1C(=O)N(C)C(=O)[C@@H]12	i	?	i	?	15.8µM*
Cc1ccc(Nc2cc(C(=O)NCc3cccs3)c3ccccc3n2)c(C)c1	i	nt	i	nt	15.3%
CCOC(=O)c1sc2nccc(N(C)C)c2c1N=CNOCc1c(F)cccc1Cl	i	4.6%	i	20.4%	17.8µM*
Cc1nn(C)c(Nc2ccc(Br)cc2)c1Br	?	?	i	6.1%	17.8µM*
Cc1oc(-c2ccccc2)nc1C(=O)N1CCN(c2ccc(F)cc2)CC1	i	1.8%	i	-1.0%	11.2µM*
Cc1nc2c3cc(F)ccc3n(Cc3ccccc3F)c2s1	i	-19.2%	i	28.5%	11.2µM*
OC1C(Br)=Cc2ccccc21 (stereo not drawn)	nt	0.0%	nt	nt	nt
CCOc1ccc(NC(=O)CCCc2nnc3n(C)c(=O)c4sccc4n23)cc1	i	nt	i	nt	23.8%
Cc1cc(C)nc(NS(=O)(=O)c2ccc(NC(=O)COc3ccc(C(C)(C)C)cc3)cc2)n1	i	nt	28.2µM*	nt	0.0%
CN(C)C(=O)c1ccc(NC(=O)c2ccc(-c3ccc(Cl)cc3)o2)cc1	i	-8.4%	nt	11.0%	?
COc1ccc2oc(-c3cccc(NC(=O)c4sc5c([N+](=O)[O-])cccc5c4Cl)c3)nc2c1	i	1.8%	i	nt	-7.8%
CCN1C(=O)[C@@H]2[C@@H](c3ccc(-c4ccc(OC)cc4)cc3)N3CCCC[C@@]3(C(=O)OC)[C@@H]2C1=O	i	0.1%	i	20.9%	-2.8%
OCC1O[C@H]([S-])[C@H](O)[C@@H](O)[C@@H]1O.[Au+] (stereo partly drawn)	nt	-6.0%	nt	4.3%	nt
COc1cc(CN2C(=O)C(CCc3ccccc3)ON=C2c2cnccn2)cc(OC)c1 (stereo not drawn)	i	1.0%	i	nt	35.5µM*
